# Experimental data: ChEMBL document CHEMBL4513146, “CO-ADD screening of Karazin Kharkiv National University (Ukraine) compounds”
# Measured potencies and affinities stand elsewhere.
# Columns and labels:
# [1] = system: Staphylococcus aureus; conditions: Concentration 32 ug.mL-1;; ASSAY_TEST Inhibition of Bacterial Growth; detection method Absorption (OD600); MEDIA CAMHB; plate type 384well; NBS; CORNING #3640; time 18 hr
# [2] = system: Escherichia coli; conditions: Concentration 32 ug.mL-1;; ASSAY_TEST Inhibition of Bacterial Growth; detection method Absorption (OD600); MEDIA CAMHB; plate type 384well; NBS; CORNING #3640; time 18 hr
smiles,measurement,setting,value
COc1ccc(CNC(=O)CCc2nnc3c4cc(-c5ccc(Cl)cc5)nn4ccn23)cc1OC,Inhibition,[1],3.74%
same,Inhibition,[2],1.66%
C=Cc1ccc(Cn2nc3c(=O)n(-c4cccc(Cl)c4C)ccn3c2=O)cc1,Inhibition,[1],-2.71%
same,Inhibition,[2],-4.95%
Cc1ccc(-n2ccn3c(=O)n(Cc4c(F)cccc4Cl)nc3c2=O)cc1C,Inhibition,[1],10.39%
same,Inhibition,[2],-0.86%
CC(C)NC(=O)CCn1c(=O)c2cc(Cl)ccc2n2c(=O)n(CC#N)nc12,Inhibition,[1],0.39%
same,Inhibition,[2],-9.95%
O=C(Cn1nc2c(N3CCOCC3)nccn2c1=O)NCc1ccc(Cl)cc1,Inhibition,[1],9.06%
same,Inhibition,[2],3.48%
CCCNC(=O)Cn1nc2n(Cc3cccs3)c(=O)c3sccc3n2c1=O,Inhibition,[1],6.83%
same,Inhibition,[2],-4.01%
COc1ccc(NC(=O)Cn2nc3ccc(SC(C)(C)C)nn3c2=O)cc1OC,Inhibition,[1],4.97%
same,Inhibition,[2],2.49%
COc1cc(NC(=O)Cn2nc3ccc(SC4CCCCC4)nn3c2=O)cc(OC)c1,Inhibition,[1],-2.94%
same,Inhibition,[2],-6.19%
COc1ccc(-c2cc3c4nnc(SCC(=O)Nc5cccc(Cl)c5C)n4ccn3n2)cc1,Inhibition,[1],-7.92%
same,Inhibition,[2],-11.64%
COc1cccc(-n2ccn3c(SCc4cccc(F)c4)nnc3c2=O)c1,Inhibition,[1],11.5%
same,Inhibition,[2],-8.02%
N#CCn1nc2n(Cc3ccc(F)cc3)c(=O)c3ccccc3n2c1=O,Inhibition,[1],1.37%
same,Inhibition,[2],-10.2%
Cc1ccc(-c2cc3c4nn(CC(=O)Nc5ccc(Cl)cc5)c(=O)n4ccn3n2)cc1C,Inhibition,[1],-15.51%
same,Inhibition,[2],-16.09%
Cc1ccc(Sc2nccn3c(=O)n(CC(=O)Nc4ccc(C)c(Cl)c4)nc23)c(C)c1,Inhibition,[1],6.61%
same,Inhibition,[2],-6.53%
CCc1ccc(N(Cc2cc(F)cc(F)c2)S(=O)(=O)c2cccn3c(C)nnc23)cc1,Inhibition,[1],-13.36%
same,Inhibition,[2],-0.39%
CCc1ccc(NC(=O)Cn2nc3cc(C)nc(Nc4ccc(F)c(C)c4)n3c2=O)cc1,Inhibition,[1],4.65%
same,Inhibition,[2],-6.45%
CCOC(=O)c1ccccc1NC(=O)Cn1nc2ccc(Sc3ccc(C)cc3)nn2c1=O,Inhibition,[1],14.05%
same,Inhibition,[2],1.21%
Cc1ccc(Cl)cc1NC(=O)Cn1nc2c(SC3CCCCC3)nccn2c1=O,Inhibition,[1],6.67%
same,Inhibition,[2],-3.22%
Cc1ccc(-n2ccn3c(SCC(N)=O)nnc3c2=O)cc1C,Inhibition,[1],19.3%
same,Inhibition,[2],0.16%
O=c1c2sccc2n2c(=O)n(Cc3ccc(F)cc3)nc2n1Cc1cccs1,Inhibition,[1],13.21%
same,Inhibition,[2],-2.41%
COc1cccc(CNC(=O)CSc2nnc3c4cc(-c5ccc(C)cc5)nn4ccn23)c1,Inhibition,[1],-18.93%
same,Inhibition,[2],-18.15%
COc1ccc(NC(=O)Cn2nc3ccc(-c4ccccc4)nn3c2=O)cc1,Inhibition,[1],6.57%
same,Inhibition,[2],-0.4%
CC(C)Sc1ccc2nn(CC(=O)Nc3ccc(Cl)cc3F)c(=O)n2n1,Inhibition,[1],9.58%
same,Inhibition,[2],-1.02%
Cc1nnc2c(S(=O)(=O)N(Cc3ccc(F)cc3)c3ccc(F)c(F)c3)cccn12,Inhibition,[1],15.7%
same,Inhibition,[2],3.7%
COc1ccccc1CNC(=O)Cn1nc2c(N3CCSCC3)nccn2c1=O,Inhibition,[1],5.62%
same,Inhibition,[2],-5.9%
Cc1cc2nn(CC(=O)NCc3ccccc3)c(=O)n2c(-c2ccc(C(F)(F)F)cc2)n1,Inhibition,[1],13.36%
same,Inhibition,[2],-8.01%
Cc1nnc2c(=O)n(CC(=O)Nc3cccc(Cl)c3)c3ccccc3n12,Inhibition,[1],13.08%
same,Inhibition,[2],5.41%
CCCNC(=O)Cn1nc2n(Cc3ccco3)c(=O)c3sccc3n2c1=O,Inhibition,[1],2.17%
same,Inhibition,[2],-0.94%
COc1ccc2[nH]cc(C(=O)CSc3nnc4c(=O)n(-c5ccc(C)c(C)c5)ccn34)c2c1,Inhibition,[1],17.24%
same,Inhibition,[2],-2.44%
CCOc1ccc(-n2ccn3c(SC(CC)C(=O)Nc4ccc(C(C)C)cc4)nnc3c2=O)cc1 (stereo not given),Inhibition,[1],5.33%
same,Inhibition,[2],-6.24%
COc1ccccc1NC(=O)Cn1c(=O)c2nnc(C(C)C)n2c2ccccc21,Inhibition,[1],22.81%
same,Inhibition,[2],-0.08%
CC(C)c1ccc(NC(=O)Cn2nc3ccc(SCc4ccc(Cl)cc4)nn3c2=O)cc1,Inhibition,[1],4.11%
same,Inhibition,[2],-6.33%
CCc1ccccc1Sc1nccn2c(=O)n(CC(=O)Nc3cccc(C)c3)nc12,Inhibition,[1],2.29%
same,Inhibition,[2],-6.79%
COc1cccc(NC(=O)Cn2nc3c(Sc4ccccc4)nccn3c2=O)c1,Inhibition,[1],6.76%
same,Inhibition,[2],0.48%
O=C(Cn1nc2ccc(SCc3ccc(Cl)cc3)nn2c1=O)NC1CCCCC1,Inhibition,[1],0.02%
same,Inhibition,[2],-9.74%
COc1cccc(-n2ccn3c(SCc4ccccc4C)nnc3c2=O)c1,Inhibition,[1],11%
same,Inhibition,[2],-3.45%
Cc1nnc2c(S(=O)(=O)N(Cc3ccc(F)cc3)c3ccc(C(C)C)cc3)cccn12,Inhibition,[1],-0.08%
same,Inhibition,[2],-8.42%
Cc1ccc(CNC(=O)Cn2nc3c(Sc4ccc(C)cc4C)nccn3c2=O)cc1,Inhibition,[1],-3.31%
same,Inhibition,[2],-11.72%
O=C(Cn1nc2ccc(Sc3cccc(F)c3)nn2c1=O)Nc1ccc2c(c1)OCCO2,Inhibition,[1],11.29%
same,Inhibition,[2],-2.18%
Cc1ccccc1Oc1nccn2c(=O)n(CC(=O)Nc3ccc(Cl)c(Cl)c3)nc12,Inhibition,[1],7.54%
same,Inhibition,[2],-4.77%
O=C(Cn1nc2c(SCc3ccccc3)nccn2c1=O)NCc1ccccc1,Inhibition,[1],-16.25%
same,Inhibition,[2],-19.33%
CCc1nnc2c(S(=O)(=O)N(Cc3ccccc3Cl)c3ccccc3)cccn12,Inhibition,[1],0.81%
same,Inhibition,[2],-6.41%
Cc1ccccc1Oc1nccn2c(=O)n(CC(=O)Nc3ccc(C#N)cc3)nc12,Inhibition,[1],8.67%
same,Inhibition,[2],-0.39%
Cc1ccccc1N1CCN(c2nccn3c(=O)n(CC(=O)Nc4cccc(C(C)C)c4)nc23)CC1,Inhibition,[1],14.78%
same,Inhibition,[2],-9.47%
COc1ccc(NC(=O)Cn2nc3ccc(-c4ccccc4)nn3c2=O)cc1OC,Inhibition,[1],0.84%
same,Inhibition,[2],-8.27%
COc1ccc(CNC(=O)Cn2nc3c(Oc4cccc(C)c4C)nccn3c2=O)cc1,Inhibition,[1],-12.87%
same,Inhibition,[2],0.86%
O=C(CSc1nnc2c(=O)n(-c3cccc(F)c3)ccn12)NCCc1ccccc1,Inhibition,[1],-2.66%
same,Inhibition,[2],-10.98%
Cc1ccc(NC(=O)Cn2nc3ccc(-c4ccc(Cl)cc4)nn3c2=O)cc1F,Inhibition,[1],3.27%
same,Inhibition,[2],-3.59%
CCOc1ccccc1NC(=O)Cn1nc2c3cc(-c4ccc(OC)cc4)nn3ccn2c1=O,Inhibition,[1],2.23%
same,Inhibition,[2],5.35%
Cc1cc2nn(CC(=O)Nc3ccccc3C)c(=O)n2c(Nc2ccc(F)c(C)c2)n1,Inhibition,[1],4.45%
same,Inhibition,[2],-4.23%
Cc1[nH]c2ccccc2c1C(=O)CSc1nnc2c(=O)n(-c3ccc(F)c(F)c3)ccn12,Inhibition,[1],13.1%
same,Inhibition,[2],-2.33%
CCOC(=O)c1ccc(NC(=O)CSc2nc3ccccc3n3c(C(C)C)nnc23)cc1,Inhibition,[1],-3.17%
same,Inhibition,[2],-9.79%
CCCNC(=O)Cn1nc2cc(C)nc(Nc3cc(C)cc(C)c3)n2c1=O,Inhibition,[1],13.08%
same,Inhibition,[2],0.71%
O=C(CSc1nnc2c(=O)n(-c3cccc(F)c3)ccn12)Nc1ccc(Br)cc1F,Inhibition,[1],15.57%
same,Inhibition,[2],-1.22%
O=C(CSc1nc2ccccc2n2cnnc12)NCc1ccccc1Cl,Inhibition,[1],1.47%
same,Inhibition,[2],-4.49%
CC(C)Sc1ccc2nn(CC(=O)Nc3ccccc3F)c(=O)n2n1,Inhibition,[1],-5.65%
same,Inhibition,[2],3.66%
